# Screening results (PubChem BioAssay)
# Only some compounds are listed: those with a hit (about 3.2% of all), similar ones and a draw of the others.
# RE007 growth inh: less growth of the S. pombe RE007 Vpr strain; AID 651644; Potency, µM (series often up to 92.2 µM), for the others: at the highest dose activity change, negative = less growth, hits mostly inhibitors; S. pombe RE007 Vpr strain, BacTiter-Glo ATP luminescence, 24 h; 360,000 tested, 0.21% active; active = well fitted falling curve with a large enough effect; inconclusive = small, poorly fitted or top-dose-only effect; inactive = no such curve, though single readings can be large or run the other way; also: nearly all actives have a fitted effect of over 50% in size
#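 Fission yeast RE007 carrying one integrated HIV-1 vpr copy, seeded at OD 0.01 in PMG+AL medium with 23 nL pinned compound. Grown 24 h at 30 degrees; viability read by BacTiter-Glo luminescence after 5 min.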
# AMA1-RON2 inh: inhibitors of Plasmodium falciparum AMA1-RON2 interaction. AlphaScreen AMA1-biotinylated RON2 peptide binding. Potency, µM (highest dose often 58.2 µM), for the others: top-dose activity change, negative = inhibition, usual class: inhibitors. 360,000 tested, 0.2% active. AID 720542;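 also: 0% = vehicle wells and -100% = peptide control; nearly all actives have a fitted effect of over 45% in size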
#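 AMA1 (3D7) with his tag at 25 nM final met compounds first, then biotinylated RON2 peptide at 25 nM; detection used donor plus acceptor beads, 10 µg/mL apiece, read by AlphaScreen after 30 min at room temperature.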
# LmPK inhibitor: blocks Leishmania mexicana pyruvate kinase activity; 290,000 tested, 0.37% active; purified LmPK, Kinase-Glo ATP luminescence, 1 h; Potency, µM (doses to about 57.5 µM), inactives show at the top dose activity change, negative = inhibition, actives largely listed as inhibitors; AID 1721
# Target sequence (Q27686 whole entry, looked up): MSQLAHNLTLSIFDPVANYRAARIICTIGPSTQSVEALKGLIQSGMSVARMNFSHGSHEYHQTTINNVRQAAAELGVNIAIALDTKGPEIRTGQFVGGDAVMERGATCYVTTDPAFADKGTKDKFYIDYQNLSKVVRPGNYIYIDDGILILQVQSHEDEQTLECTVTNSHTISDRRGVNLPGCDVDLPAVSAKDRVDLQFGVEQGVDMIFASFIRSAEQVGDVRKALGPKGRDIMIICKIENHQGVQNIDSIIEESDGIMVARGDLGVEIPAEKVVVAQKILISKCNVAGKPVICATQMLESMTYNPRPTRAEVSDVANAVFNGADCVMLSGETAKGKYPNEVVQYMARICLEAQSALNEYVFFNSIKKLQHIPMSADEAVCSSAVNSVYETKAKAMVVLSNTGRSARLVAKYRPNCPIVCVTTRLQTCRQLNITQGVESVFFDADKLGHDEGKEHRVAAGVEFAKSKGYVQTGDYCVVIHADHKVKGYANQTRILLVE
#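 qHTS format; LmPK 0.1 nM; substrates PEP 0.5 mM and ADP 0.1 mM. One-hour room-temperature incubation, then coupled luciferase luminescence; 0.5 nM enzyme wells mark activation.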
# TbPYK inhibitor: T. brucei pyruvate kinase inhibition; Q57TT1; TbPYK enzyme, Kinase-Glo Plus ATP luminescence, 45 min; Potency, µM (doses to about 76.8 µM), for inactives: at the top dose activity, negative = inhibition, usual class: inhibitors; 410,000 tested, 0.12% active; also: nearly all actives have a fitted effect of over 50% in size
#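 Luminescent Kinase-Glo Plus end-point after 45 min room-temperature reaction of T. brucei pyruvate kinase started with 130 uM ADP (final). Buffer TEA 50 mM pH 7.2 with KCl, MgCl2, BSA, Tween-20; titration-based qHTS with fitted concentration-effect curves.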
# Sm TGR inh: S. mansoni TGR enzyme inhibition; Q962Y6; AID 485364; purified TGR, DTNB reduction, TNB absorbance 405 nm; 360,000 tested, 3% active; Potency, µM (doses to about 114 µM), for inactives: at the highest dose activity change, negative = inhibition, most hits filed as inhibitors; also: nearly all actives have a fitted effect of over 60% in size
#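 Kinetic colorimetric format: TGR-catalysed, NADPH-driven DTNB reduction monitored via TNB absorbance. Enzyme dispensed at 20 nM; compound exposure 15 min at room temperature before reaction start.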
# * = called active by the depositor; ? = inconclusive; / = not tested or not shown; [ ] = dose if it differs, or a comment. Unless noted, calls follow the shape of the dose curve; as a rule, active = well fitted curve in the direction sought with a large enough effect; inconclusive = small, poorly fitted or top-dose-only effect, or another doubt; inactive = no such curve, though single readings can be large; an effect the other way counts as inactive or inconclusive. Unless noted, % is scaled to controls: 0 for no effect and ±100 for the full control effect; potency is read from the fitted curve at half-maximal effect.
SMILES,RE007 growth inh,AMA1-RON2 inh,LmPK inhibitor,TbPYK inhibitor,Sm TGR inh
Cc1ccc(SC[C@H](c2ccccc2)N2CCN(CC(C)C)CCC2=O)cc1,-20.3%,6.4%,3.6%,2.8%,31.6µM*
CCc1ccc(-c2cn3c(n2)sc2cc(C(=O)NCC(C)c4ccccc4)ccc23)cc1 (stereo not drawn),/,/,/,1.6%,-2.8%
CCOc1cc(/C=C\[N+](=O)[O-])ccc1OCC(=O)N1CCOCC1,-5.6%,0.7%,13.5%,?,10µM*
CNCCc1ccc(O)c(O)c1,-1.6%[18.4 µM],7.08µM*,/,0.0%,/
COc1ccc2[nH]c(=O)c(CNc3ccc(C)cc3C)cc2c1,-12.3%,4.1%,11.2%,-4.4%,12.6µM*
Cc1[nH]n(-c2ccccc2)c(=O)c1-c1ccc(Cl)cc1,-11.8%,13.7%,-0.2%,2.2%,-1.2%
COc1ccc(Cl)cc1NC(=O)c1cc2nc(-c3ccc(C)cc3)cc(C(F)(F)F)n2n1,/,/,/,4.9%,2.4%
C=C1CCC(O)C/C1=C/C=C1\CCC[C@]2(C)[C@@H]([C@H](C)/C=C/[C@H](C)C(C)C)CC[C@@H]12 (stereo partly drawn),/,/,/,-4.1%,/
O=C(OCc1ccccc1)c1cccnc1,/,/,/,4.2%,/
CC(C)=CC(=O)OCC(=O)Nc1ccc(Cl)cc1,-26.4%,-1.4%,-3.7%,1.3%,-5.3%
COc1ccc(C(CCN2CCN(c3ccccc3)CC2)c2c(O)cc(OC)cc2OC)cc1 (stereo not drawn),-10.6%,?,0.0%,1.9%,6.9%
O=C1C=CC(=O)N1Cc1ccncc1,17.8%,11.9%,/,2.2%,/
CC12CC[C@@H]3c4ccc(OS(=O)(=O)O)cc4CC[C@H]3C1CCC2=O (stereo partly drawn),/,/,/,-4.2%,/
Nc1sccc1C(=O)c1ccc(Cl)cc1,?,-29.9%,0.4%,-7.7%,-13.0%
CS(=O)(=O)N(CC(=O)N1CCCC1)Cc1ccc(F)cc1,0.3%,-4.1%,-3.7%,5.8%,39.8µM*
CCOC(=O)c1c(C)oc2c1c(C=NCCC(=O)O)c(O)c1ccccc12,-4.9%,70.2%,0.0%,-1.6%,-10.0%
Cc1cccc(NC(=O)CSc2cn[nH]n2)c1,6.6%,1.9%,-3.3%,3.3%,1.5%
O=[N+]([O-])c1ccccc1CCc1ccccc1[N+](=O)[O-],-18.3%,20.7%,/,1.3%,/
COCCn1c(C)cc(O)c(C(c2ccc(Cl)cc2)N2CCCCC2)c1=O (stereo not drawn),/,/,/,-3.3%,10µM*
Cc1cc(Nc2cc(Cl)ccc2C)n2nc(Cc3ccccc3)nc2n1,/,/,/,-4.2%,1.1%
Cc1ccc(NC(=O)c2cc(-c3ccco3)nc3ccccc23)cc1S(=O)(=O)N1CCOCC1,-11.9%,-11.1%,-4.9%,-1.6%,44.7µM*
COc1ccc(C2C=C(c3ccc(Br)s3)Nc3ncnn32)cc1OC (stereo not drawn),/,/,7.4%,/,50.1µM*
CCOc1cc(C2Nc3ccccc3C(=O)N2c2ccccc2)ccc1O (stereo not drawn),-5.0%,-2.4%,11.8%,-1.8%,2.4%
CCOC(=O)c1c(S(=O)(=O)N2CCC(C(=O)Nc3cccc(C#N)c3)CC2)c(C)n(C)c1C,/,/,/,-0.2%,3.7%
CC(C)[C@H]1CN=C2N(CCNC(=O)CCC3CCCCC3)[C@H](Cc3ccc(O)cc3)CN21,-11.2%,-4.7%,-5.4%,-18.0%,7.94µM*
SMILES,RE007 growth inh,AMA1-RON2 inh,LmPK inhibitor,TbPYK inhibitor,Sm TGR inh
COc1cc2nc(NCCc3ccc(Cl)cc3)n3nc(-c4ccccc4)nc3c2cc1OC,/,/,/,3.1%,0.7%
Cc1ccc(S(=O)(=O)N2CCc3cc(C(=O)Nc4c(C)cccc4C(C)C)ccc32)cc1,/,/,/,-6.6%,3.6%
COc1cccc(Cn2c(NCc3ccc(C)cc3)nc3c2c(=O)n(C)c(=O)n3C)c1,/,/,/,1.1%,2.4%
CCOC(=O)/C=C/C(=O)OCC(=O)Nc1cccc(Br)c1,-29.9%,-15.6%,0.3%,-0.6%,17.8µM*
Cc1ccc(C(=O)n2nc(-c3ccco3)nc2N)cc1,2.2%,-11.5%,-1.7%,-2.4%,?
O=C(CNC(=O)c1ccccc1)NCCc1ccc(O)c(O)c1,/,/,2.8%,/,3.16µM*
CCOc1ccc(OCC)c(NS(=O)(=O)c2c(C(=O)N3CCC(C)CC3)c(C)n(C)c2C)c1,/,/,/,4.0%,8.8%
COc1cc(C(C[N+](=O)[O-])c2c(-c3ccccc3)cc3ccccn23)cc(OC)c1OC (stereo not drawn),-21.7%,-2.5%,-7.4%,-11.5%,8.91µM*
COc1ccc(NC(=O)c2cc(-c3ccco3)nc3ccccc23)cc1S(=O)(=O)N1CCOCC1,-13.2%,-21.6%,2.5%,-19.0%,7.94µM*
CCc1cccc(-n2c(=O)c3cccnc3n2CC(=O)NCc2ccc(C)cc2)c1,/,/,/,7.3%,-12.2%
Cc1cccc(NC(=O)c2ccccc2NC(=O)C2CCCCC2)c1C,15.0%,-5.0%,?,-1.9%,12.6µM*
COc1ccc(-c2cc(=Nc3ccc(C)cc3)c3ccccc3o2)cc1,?,-5.5%,2.5%,1.2%,9.5%
CCCc1nc2ccccc2n2c(-c3ccccc3)c3c(=O)n(C)c(=O)n(C)c3c12,/,/,/,3.7%,6.1%
CCOC(=O)CNc1ncnc2c1nnn2C,/,/,/,-5.5%,10.4%
CCOc1ccccc1N(C)C(=O)CCS(=O)(=O)c1ccc2c(c1)NC(=O)C(C)S2 (stereo not drawn),8.0%,-8.0%,-10.2%,-7.7%,35.5µM*
Cc1ccc(/C=C2\SC(=S)N(C3CCS(=O)(=O)C3)C2=O)o1 (stereo not drawn),5.8%,-9.7%,-1.4%,-29.8%,?
CN(C)/C=C1/C=C(C=O)OC1=O,2.2%,18.3%,1.1%,-3.4%,-0.5%
N#CC1=C(N)C(C#N)(C#N)[C@H](c2ccoc2)[C@H]2CN(Cc3ccccc3)CC=C12,-25.0%,-4.7%,0.5%,-0.6%,?
Cc1cccc(-n2c(-c3csc4ccccc34)n[nH]c2=S)c1,-12.0%,27.1%,?,?,-3.1%
N#Cc1nc(COc2ccccc2Cl)oc1NCc1cccnc1,2.5%,3.3%,2.2%,-3.6%,7.08µM*
COc1ccc(C2CC(=O)c3cc(-c4nc(-c5ccc(Cl)cc5)c(C)s4)c(=O)[nH]c3C2)cc1 (stereo not drawn),/,/,/,-6.0%,3.3%
O=C1CC(N2CCC(c3nc4ccccc4o3)CC2)C(=O)N1c1cc(Cl)cc(Cl)c1 (stereo not drawn),28.2µM*,-10.0%,17.4%,-13.8%,-6.5%
O=C(Nc1cc(F)ccc1F)c1ccc2c(c1)nnn2C1CCCC1,/,/,/,-2.1%,-4.6%
CCOC(=O)/C=C/C(=O)OCC(=O)Nc1ccc(C)cc1,?,3.7%,-0.4%,-1.3%,12.6µM*
